Reference: PubChem BioAssay (NCATS)
Records with an inconclusive call do not appear. Where a call stands in place of a potency, no number is given. Calls of active or inactive are those of the source. Calls come from the whole dose curve.

These compounds were tested against Cytochrome P450 1A2 (Homo sapiens) (UniProt P05177) (assay: p450-cyp1a2 (AID 410)). Conditions: recombinant CYP1A2, luciferin-ME demethylation, luminescence; series mostly up to 25.6 µM.
Description: The P450 gene superfamily is involved in metabolism and the clearance of xenobiotics. This assay used human CYP1A2 to measure the demethylation of luciferin 6' methyl ether (Luciferin-ME; Promega-Glo) to luciferin. The luciferin is then measured by luminescence after the addition of a luciferase detection regeant. Luciferin-ME concentration in the assay was equal to its Km for CYP1A2.
NCGC Assay Protocol Summary:
Two uL of enzyme and substrate mix (final concentrations: 20nM CYP1A2, 100uM Luciferin-ME, 100mM KPO4) were dispensed into a white, solid bottom 1536-well microtiter plate. 23nL of compound was transferred by a pin tool. The plate was incubated at room temperature for 10 min. Two uL of an NADPH regeneration solution (Promega supplied reagent) was dispensed and the reaction was allowed to continue for 60 min at room temperature. Then the reaction was stopped by reconstituted detection reagent. After another 20 min of incubation the plate was read on the ViewLux (Perkin Elmer) at 60 sec exposure and 2x2 binning. This protocol was carried out with Promega-Glo reagents and further information can be found at http://www.promega.com/tbs/tb325/tb325.pdf. Data were normalized to the to AC100 inhibition (57 uM furafylline).
Potency is the fitted concentration of half-maximal effect.

Cytochrome P450 1A2 (Homo sapiens), sequence (P05177 whole entry, looked up): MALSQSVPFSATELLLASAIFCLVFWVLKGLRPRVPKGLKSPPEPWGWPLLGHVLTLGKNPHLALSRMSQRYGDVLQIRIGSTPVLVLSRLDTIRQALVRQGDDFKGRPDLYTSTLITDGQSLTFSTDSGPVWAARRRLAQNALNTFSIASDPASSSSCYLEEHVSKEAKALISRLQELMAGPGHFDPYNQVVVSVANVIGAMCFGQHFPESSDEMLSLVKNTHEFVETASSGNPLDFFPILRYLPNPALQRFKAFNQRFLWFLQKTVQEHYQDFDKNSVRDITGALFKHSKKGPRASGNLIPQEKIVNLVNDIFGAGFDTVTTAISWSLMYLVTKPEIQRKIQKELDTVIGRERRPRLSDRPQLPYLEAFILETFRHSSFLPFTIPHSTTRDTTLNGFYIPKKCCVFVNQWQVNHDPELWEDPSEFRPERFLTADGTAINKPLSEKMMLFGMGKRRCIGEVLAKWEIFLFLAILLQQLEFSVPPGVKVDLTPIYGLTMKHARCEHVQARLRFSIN

| SMILES | Potency |
| --- | --- |
| COc1c(-c2ccccc2)oc2c(ccc3occc32)c1=O | 0.0251 µM (active) |
| CS(=O)(=O)Nc1cccc(-c2nc(Nc3ccc(F)cc3)c3ccccc3n2)c1 | 0.794 µM (active) |
| C[C@H](CCC(=O)NCC(=O)O)[C@H]1CC[C@H]2[C@H]3[C@@H](C[C@@H](O)[C@]12C)[C@]1(C)CC[C@H](O)C[C@@H]1C[C@@H]3O | inactive |
| CN(C)CCCO[C@H]1[C@@H]2OC(C)(C)O[C@@H]2O[C@@H]1[C@H](O)CO | inactive |
| CC[C@H](Cc1c(I)cc(I)c(N)c1I)C(=O)O | 12.6 µM (active) |
| CC[C@H](C(=O)[C@H](C)[C@H](O)[C@H](C)CCc1ccc(C)c(O)c1C(=O)O)[C@H]1O[C@](CC)([C@@H]2CC[C@@](O)(CC)[C@H](C)O2)C[C@H]1C | inactive |
| CO/N=C(\C(=O)N[C@@H]1C(=O)N2C(C(=O)O)=C(COC(N)=O)CS[C@@H]12)c1ccco1 | inactive |
| C=N[C@H](C(=O)N[C@@H]1C(=O)N2[C@@H]1SC(C)(C)[C@@H]2C(=O)O)c1ccccc1 | inactive |
| CC(C)(CO)[C@H](O)C(=O)NCCCO | inactive |
| C=CCN1C(=CCO)[C@H]2C[C@H]3[C@@H]1CC[C@@]31c3ccccc3N3C=C4[C@@H]5N(/C=C/2[C@H]31)c1ccccc1[C@]51CC[C@H]2[C@H]1C[C@@H]4/C(=C/CO)N2CC=C | inactive |
| COc1cc2nc(N3CCN(C(=O)[C@@H]4CCCO4)CC3)nc(N)c2cc1OC | inactive |
| CN1[C@H](CC(=O)c2ccccc2)CCC[C@H]1C[C@@H](O)c1ccccc1 | 31.6 µM (active) |
| C=C(C)[C@H]1CC[C@]2(CO)CC[C@]3(C)[C@@H](CC[C@H]4[C@@]5(C)CC[C@@H](O)C(C)(C)[C@@H]5CC[C@@]43C)[C@H]12 | inactive |
| C#C[C@@]1(OC(C)=O)CC[C@@H]2[C@@H]3CCC4=C[C@@H](OC(C)=O)CC[C@H]4[C@H]3CC[C@]21C | inactive |
| COc1ccc(C[C@@](C)(N)C(=O)O)cc1OC | inactive |
| CS(=O)(=O)Nc1cccc(-c2nc(Nc3ccccc3)c3ccccc3n2)c1 | 0.794 µM (active) |
| COc1cc2cc3c4cc(OC)c(OC)cc4cc[n+]3c(C)c2cc1OC | inactive |
| CCOC(=O)[C@H](CCc1ccccc1)N[C@@H](C)C(=O)N1[C@H](C(=O)O)C[C@H]2CCC[C@@H]21 | inactive |
| CNC[C@H](O)[C@H](O)[C@H](O)[C@H](O)CO | inactive |
| CC(C)(N=NC(C)(C)C(=N)N)C(=N)N | inactive |

| SMILES | Potency |
| --- | --- |
| NS(=O)(=O)c1cc2c(cc1Cl)N[C@@H](C(Cl)Cl)NS2(=O)=O | inactive |
| CCN(CC)CCOC(=O)[C@@H](c1ccccc1)C1CCCCC1 | 1.26 µM (active) |
| Nc1c(O)cccc1C(=O)C[C@@H](N)C(=O)O | inactive |
| C[C@@]1(O)CCOC(=O)C1 | inactive |
| CC(C)CC(=O)N[C@H](C(=O)N[C@H](C(=O)N[C@@H](CC(C)C)[C@H](O)CC(=O)N[C@@H](C)C(=O)N[C@@H](CC(C)C)[C@H](O)CC(=O)O)C(C)C)C(C)C | inactive |
| CC(=O)N[C@H](CS)C(=O)O | inactive |
| CO[C@H]1C=CO[C@]2(C)Oc3c(C)c(O)c4c(O)c(c5c(c4c3C2=O)NC2(CCN(CC(C)C)CC2)N=5)=NC(=O)C(C)=CC=C[C@@H](C)[C@@H](O)[C@@H](C)[C@@H](O)[C@@H](C)[C@@H](OC(C)=O)[C@@H]1C | inactive |
| O=C(/C=C\c1ccc(O)c(O)c1)O[C@@H]1C[C@](O)(C(=O)O)C[C@@H](O)[C@@H]1O | inactive |
| COc1ccc2nccc(C(=O)O)c2c1 | inactive |
| C[C@@H]1C(=O)O[C@@H]2C[C@]34[C@H]5C[C@@H](C(C)(C)C)[C@@]36[C@@H](OC(=O)[C@@H]6O)O[C@@]4(C(=O)O5)[C@@]12O | inactive |
| C1CCC(C(C[C@@H]2CCCCN2)C2CCCCC2)CC1 | 6.31 µM (active) |
| C=Cc1c(C)c2cc3nc(cc4[nH]c(cc5nc(cc1[nH]2)C(C)=C5CCC(=O)O)c(CCC(=O)OC)c4C)[C@@]1(C)C3=CC=C(C(=O)OC)[C@H]1C(=O)OC (tested in a mixture with another compound) | 3.98 µM (active) |
| Cc1cccc(C)c1NC(=O)[C@H](C)N | inactive |
| CCC[C@H]1C[C@H](C(=O)N[C@H]([C@@H]2O[C@H](SC)[C@@H](O)[C@H](O)[C@@H]2O)[C@H](C)O)N(C)C1 | inactive |
| Cn1c(-c2ccc3c(c2)OCO3)cc(=O)c2ccccc21 | 5.01 µM (active) |
| CC=C(/C(=C/C)c1ccc(O)cc1)c1ccc(O)cc1 | 15.8 µM (active) |
| COc1c(O[C@H]2O[C@@H](CO)[C@@H](O)[C@@H](O)[C@@H]2O)cc2c(c1OC)-c1ccc(SC)c(=O)cc1[C@H](NC(C)=O)CC2 | inactive |
| CO[C@H]1[C@@H](OC(N)=O)[C@H](O)[C@@H](Oc2ccc3c(O)c(NC(=O)c4ccc(O)c(CC=C(C)C)c4)c(=O)oc3c2C)OC1(C)C | inactive |
| CN[C@]1(C)[C@H]2CC[C@@H](C2)C1(C)C | inactive |
| CCC(=O)O[C@@H]1[C@H](C)O[C@H](O[C@H]2[C@@H](N(C)C)[C@H](O)[C@@H](O[C@@H]3[C@@H](CC=O)C[C@@H](C)[C@@H](O)/C=C\C=C/C[C@@H](C)OC(=O)C[C@@H](OC(=O)CC)[C@H]3OC)O[C@H]2C)C[C@]1(C)O | inactive |
